# The supplement of paper PMC8728848
# This excerpt belongs to a sample that is enriched for the strongest signals.
# Assays:
# Test in all cases: glycan array binding signal (z-score within array); higher = stronger binding
# Conditions in all cases: glycan notation: IUPAC condensed, linker removed
# [1] = target: Fuc(a1-2)Gal(b1-4)[Fuc(a1-3)]GlcNAc
# Outline: (§1)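 The binding signal is a Z-score computed within each array and averaged over linkers. Arrays of the same protein sequence at different concentrations or buffers were also averaged together. Data originate from 3228 arrays in the Consortium for Functional Glycomics database, kept only where the protein sequence was available.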
# [2] = target: Fuc(a1-2)[Gal(a1-3)]Gal(b1-3)GlcNAc(b1-2)Man(a1-3)[Fuc(a1-2)[Gal(a1-3)]Gal(b1-3)GlcNAc(b1-2)Man(a1-6)]Man(b1-4)GlcNAc(b1-4)GlcNAc
# Outline: as §1
# [3] = target: Fuc(a1-2)[Gal(a1-3)]Gal(b1-4)[Fuc(a1-3)]GlcNAc
# Outline: as §1
# [4] = target: Fuc(a1-2)[GalNAc(a1-3)]Gal
# Outline: as §1
# [5] = target: Fuc(a1-2)[GalNAc(a1-3)]Gal(b1-4)[Fuc(a1-3)]GlcNAc
# Outline: as §1
# [6] = target: Fuc(a1-3)[Gal(b1-4)]GlcNAc(b1-2)Man(a1-3)[Fuc(a1-3)[Gal(b1-4)]GlcNAc(b1-2)Man(a1-6)]Man(b1-4)GlcNAc(b1-4)GlcNAc
# Outline: as §1
# [7] = target: Fuc(a1-3)[Gal(b1-4)]GlcNAc(b1-2)Man(a1-3)[Fuc(a1-3)[Gal(b1-4)]GlcNAc(b1-2)Man(a1-6)]Man(b1-4)GlcNAc(b1-4)[Fuc(a1-6)]GlcNAc
# Outline: as §1
# [8] = target: Fuc(a1-3)[Gal(b1-4)]GlcNAc(b1-4)Gal(b1-4)[Fuc(a1-3)]GlcNAc
# Outline: as §1
# [9] = target: Gal(a1-3)Gal(b1-4)GlcNAc(b1-2)Man
# Outline: as §1
# [10] = target: Gal(a1-3)Gal(b1-4)GlcNAc(b1-3)GalNAc
# Outline: as §1
# Gal(b1-3)Gal(b1-4)GlcNAc = target: Gal(b1-3)Gal(b1-4)GlcNAc
# Outline: as §1
# [11] = target: Gal(b1-3)GlcNAc(b1-2)[Gal(b1-3)GlcNAc(b1-6)]Man(a1-6)[Gal(b1-3)GlcNAc(b1-2)Man(a1-3)]Man(b1-4)GlcNAc(b1-4)GlcNAc
# Outline: as §1
# [12] = target: Gal(b1-4)GlcNAc(b1-2)Man(a1-3)[Gal(b1-4)GlcNAc(b1-2)Man(a1-6)][GlcNAc(b1-4)]Man(b1-4)GlcNAc(b1-4)[Fuc(a1-6)]GlcNAc
# Outline: as §1
# [13] = target: Gal(b1-4)GlcNAc(b1-3)Gal(b1-4)GlcNAc(b1-3)Gal(b1-4)GlcNAc(b1-3)Gal(b1-4)GlcNAc(b1-2)Man(a1-3)[Gal(b1-4)GlcNAc(b1-3)Gal(b1-4)GlcNAc(b1-3)Gal(b1-4)GlcNAc(b1-3)Gal(b1-4)GlcNAc(b1-2)Man(a1-6)]Man(b1-4)GlcNAc(b1-4)[Fuc(a1-6)]GlcNAc
# Outline: as §1
# [14] = target: Gal(b1-4)GlcNAc(b1-3)Gal(b1-4)GlcNAc(b1-3)Gal(b1-4)GlcNAc(b1-3)Gal(b1-4)GlcNAc(b1-2)[Gal(b1-4)GlcNAc(b1-3)Gal(b1-4)GlcNAc(b1-3)Gal(b1-4)GlcNAc(b1-3)Gal(b1-4)GlcNAc(b1-6)]Man(a1-6)[Gal(b1-4)GlcNAc(b1-3)Gal(b1-4)GlcNAc(b1-3)Gal(b1-4)GlcNAc(b1-3)Gal(b1-4)GlcNAc(b1-2)Man(a1-3)]Man(b1-4)GlcNAc(b1-4)[Fuc(a1-6)]GlcNAc
# Outline: as §1
# [15] = target: Gal(b1-4)GlcNAc(b1-3)Gal(b1-4)GlcNAc(b1-3)Gal(b1-4)GlcNAc(b1-3)Gal(b1-4)GlcNAc(b1-3)Gal(b1-4)GlcNAc(b1-2)Man(a1-3)[Gal(b1-4)GlcNAc(b1-3)Gal(b1-4)GlcNAc(b1-3)Gal(b1-4)GlcNAc(b1-3)Gal(b1-4)GlcNAc(b1-3)Gal(b1-4)GlcNAc(b1-2)Man(a1-6)]Man(b1-4)GlcNAc(b1-4)GlcNAc
# Outline: as §1
# [16] = target: Gal(b1-4)GlcNAc(b1-3)Gal(b1-4)GlcNAc(b1-3)Gal(b1-4)GlcNAc(b1-3)Gal(b1-4)GlcNAc(b1-3)Gal(b1-4)GlcNAc(b1-2)Man(a1-3)[Gal(b1-4)GlcNAc(b1-3)Gal(b1-4)GlcNAc(b1-3)Gal(b1-4)GlcNAc(b1-3)Gal(b1-4)GlcNAc(b1-3)Gal(b1-4)GlcNAc(b1-2)Man(a1-6)]Man(b1-4)GlcNAc(b1-4)[Fuc(a1-6)]GlcNAc
# Outline: as §1
# [17] = target: Gal(b1-4)GlcNAc(b1-6)GalNAc
# Outline: as §1
# Gal4S6S(b1-4)GlcNAc = target: Gal4S6S(b1-4)GlcNAc
# Outline: as §1
# GalNAc(b1-4)GlcNAc = target: GalNAc(b1-4)GlcNAc
# Outline: as §1
# [18] = target: GalNAc(b1-4)GlcNAc(b1-3)GalNAc(b1-4)GlcNAc
# Outline: as §1
# GalNAc4S6S(b1-4)GlcNAc = target: GalNAc4S6S(b1-4)GlcNAc
# Outline: as §1
# GalNAc6S(b1-4)GlcNAc = target: GalNAc6S(b1-4)GlcNAc
# Outline: as §1
# [19] = target: Glc(a1-4)Glc(a1-4)Glc(a1-4)Glc
# Outline: as §1
# [20] = target: GlcNAc(a1-4)Gal(b1-4)GlcNAc
# Outline: as §1
# [21] = target: GlcNAc(b1-2)Man(a1-3)[GlcNAc(b1-2)Man(a1-6)]Man(b1-4)GlcNAc(b1-4)[Fuc(a1-6)]GlcNAc
# Outline: as §1
binder,measurement,setting,value
"HopZSSI-T (Helicobacter pylori), B5Z6D0 (protein) MGSSHHHHHHSSGLVPRGSHMENLYFQGEDNGFFISAGYQIGEAAQMVKNTGELKKLSDTYENLSNLLTNFNNLNQAVTNASSPSEINAAIDNLKANTQGLTGEKTNSPAYQAVYLALNAAVGLWNVIAYNVQCGPGNSSQQSVTFEGQPGHNSSSINCNLTGYNNGVSGPLSIDNFKQLNQAYQVLQQALKQGVPVLNNTNQKIEVKVTTQTNGQSSKETTTTTTTNDAQTLLQEASKMIDVLTTNCPWVNHNPGQNGGAPWGLIRQECVSGFATEFSAVTSMIKNAQEIVTQAQSLNANQNNQNAPQDFNPYTSADRAFAQNMLNHAQAQAKILELADQMKKDLNTIPSQFITNYLAACRIDGTTPSQGVTNNTWGAGCAYVEETITALNNSLAHFGTQAEQIKQSELLARTILDFRGSLSTLNSTYNSITTTASNTPNSPFLKNLISQSTNPNNPGGLQAVYQVNQSAYSQLLSATQELGHNPFRRIGLISSQT",glycan array binding signal (z-score),[1],-0.221
same,glycan array binding signal (z-score),[2],-0.111
same,glycan array binding signal (z-score),[3],0.174
same,glycan array binding signal (z-score),[4],-0.229
same,glycan array binding signal (z-score),[5],-0.057
same,glycan array binding signal (z-score),[6],-0.248
same,glycan array binding signal (z-score),[7],-0.378
same,glycan array binding signal (z-score),[8],-0.536
same,glycan array binding signal (z-score),[9],-0.247
same,glycan array binding signal (z-score),[10],-0.615
same,glycan array binding signal (z-score),Gal(b1-3)Gal(b1-4)GlcNAc,-0.409
same,glycan array binding signal (z-score),[11],0.014
same,glycan array binding signal (z-score),[12],-0.305
same,glycan array binding signal (z-score),[13],1.74
same,glycan array binding signal (z-score),[14],0.699
same,glycan array binding signal (z-score),[15],2.12
same,glycan array binding signal (z-score),[16],1.86
same,glycan array binding signal (z-score),[17],1.25
same,glycan array binding signal (z-score),Gal4S6S(b1-4)GlcNAc,-0.807
same,glycan array binding signal (z-score),GalNAc(b1-4)GlcNAc,2.32
same,glycan array binding signal (z-score),[18],0.498
same,glycan array binding signal (z-score),GalNAc4S6S(b1-4)GlcNAc,3.87
same,glycan array binding signal (z-score),GalNAc6S(b1-4)GlcNAc,9.12
same,glycan array binding signal (z-score),[19],-0.263
same,glycan array binding signal (z-score),[20],0.109
same,glycan array binding signal (z-score),[21],0.081
